The full data set covers some 7,900 targets. This sample favours those with a hit. About 0.6% of all pairs of compound and target were hits.
Assays:
Experiment in all cases: log2 fold change, soluble protein after heating vs DMSO (PISA); higher = thermal stabilisation; K562 cells, 10 uM, 30 min; active = over 0.2 and 3.5 SD of the protein, either way, in both replicates (recomputed)
[1] = compound: Cc1cccc(CC(=O)N2CCc3c2ccc(-c2cn(C)c4ncnc(N)c24)c3F)n1
Outline: (§1)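 For each measurement, 10 μM compound was applied for 30 min to K562 cells at 2×10^6 cells/mL. Aliquots were heated for 3 min across 48°C-58°C, pooled, and extracted in PBS with 0.5% NP-40 at 4°C; the supernatant after 21,000xg for 90 min was soluble protein. This was quantified by TMTpro 16plex LC-MS/MS with channel sums equalised, and thermal stability was reported relative to control samples from duplicates, on a log2 fold-change scale.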

nilotinib = compound: Cc1cn(-c2cc(NC(=O)c3ccc(C)c(Nc4nccc(-c5cccnc5)n4)c3)cc(C(F)(F)F)c2)cn1 [nilotinib]
Outline: as §1

[2] = compound: Cc1nc(Nc2n[nH]c3c2CN(C(=O)N[C@H](CN(C)C)c2ccccc2)C3(C)C)c2sccc2n1
Outline: as §1

[3] = compound: Cc1ncc(-c2ccnc(Nc3ccc(S(C)(=O)=O)cc3)n2)n1C(C)C
Outline: as §1

[4] = compound: Cn1cc(-c2ccc3c(c2)CCN3C(=O)Cc2cccc(C(F)(F)F)c2)c2c(N)ncnc21
Outline: as §1

tipifarnib = compound: Cn1cncc1[C@@](N)(c1ccc(Cl)cc1)c1ccc2c(c1)c(-c1cccc(Cl)c1)cc(=O)n2C [tipifarnib]
Outline: as §1

mubritinib = compound: FC(F)(F)c1ccc(/C=C/c2nc(COc3ccc(CCCCn4ccnn4)cc3)co2)cc1 [mubritinib]
Outline: as §1

[5] = compound: NC(=O)Nc1cc(-c2cccc(F)c2)sc1C(=O)N[C@H]1CCCNC1
Outline: as §1

[6] = compound: NC(=O)c1cnc(N[C@@H]2CCCC[C@@H]2N)nc1Nc1cccc(-n2nccn2)c1
Outline: as §1

[7] = compound: NC1(c2ccc(-c3nc4ccn5c(=O)[nH]nc5c4cc3-c3ccccc3)cc2)CCC1
Outline: as §1

[8] = compound: NCC(=O)Nc1ccc(-n2nc(C(F)(F)F)cc2-c2ccc3c(ccc4ccccc43)c2)cc1
Outline: as §1

entinostat = compound: Nc1ccccc1NC(=O)c1ccc(CNC(=O)OCc2cccnc2)cc1 [entinostat]
Outline: as §1

vorinostat = compound: O=C(CCCCCCC(=O)Nc1ccccc1)NO [vorinostat]
Outline: as §1

citarinostat = compound: O=C(CCCCCCNC(=O)c1cnc(N(c2ccccc2)c2ccccc2Cl)nc1)NO [citarinostat]
Outline: as §1

silmitasertib = compound: O=C(O)c1ccc2c(c1)nc(Nc1cccc(Cl)c1)c1ccncc12 [silmitasertib]
Outline: as §1

[9] = compound: O=C1NC(=O)C(c2cnc3ccccn23)=C1c1cn2c3c(cc(F)cc13)CN(C(=O)N1CCCCC1)CC2
Outline: as §1

[10] = compound: c1cc(OCCN2CCCCC2)cc(-c2n[nH]c3ccc(-c4nnc[nH]4)cc23)c1
Outline: as §1

bafetinib = compound: Cc1ccc(NC(=O)c2ccc(CN3CC[C@H](N(C)C)C3)c(C(F)(F)F)c2)cc1Nc1nccc(-c2cncnc2)n1 [bafetinib]
Outline: as §1

[11] = compound: Cn1cc(-c2ccc3nnc(C(F)(F)c4ccc5ncccc5c4)n3n2)cn1
Outline: as §1

dasatinib = compound: Cc1nc(Nc2ncc(C(=O)Nc3c(C)cccc3Cl)s2)cc(N2CCN(CCO)CC2)n1 [dasatinib]
Outline: as §1

Measured: log2 fold change

CNN1 (UniProt P51911)
UniProt P51911, sequence (P51911 whole entry, looked up): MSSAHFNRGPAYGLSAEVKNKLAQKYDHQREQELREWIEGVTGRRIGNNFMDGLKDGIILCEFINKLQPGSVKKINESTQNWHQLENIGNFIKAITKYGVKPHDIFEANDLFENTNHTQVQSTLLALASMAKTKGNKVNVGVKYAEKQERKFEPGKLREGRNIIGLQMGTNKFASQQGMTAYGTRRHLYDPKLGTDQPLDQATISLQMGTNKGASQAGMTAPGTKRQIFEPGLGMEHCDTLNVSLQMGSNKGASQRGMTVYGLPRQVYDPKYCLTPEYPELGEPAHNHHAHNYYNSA
inactive: [1] 0.22 | nilotinib 0.008 | [2] 0 | [3] 0.031 | [4] 0.04 | tipifarnib 0.049 | mubritinib 0.009 | [5] -0.002 | [6] -0.07 | [7] -0.305 | [8] -0.023 | entinostat 0.018 | vorinostat -0.125 | citarinostat 0.168 | silmitasertib 0.108 | [9] -0.008 | [10] -0.052

CRTC3 (UniProt Q6UUV7)
UniProt Q6UUV7, sequence (Q6UUV7 whole entry, looked up): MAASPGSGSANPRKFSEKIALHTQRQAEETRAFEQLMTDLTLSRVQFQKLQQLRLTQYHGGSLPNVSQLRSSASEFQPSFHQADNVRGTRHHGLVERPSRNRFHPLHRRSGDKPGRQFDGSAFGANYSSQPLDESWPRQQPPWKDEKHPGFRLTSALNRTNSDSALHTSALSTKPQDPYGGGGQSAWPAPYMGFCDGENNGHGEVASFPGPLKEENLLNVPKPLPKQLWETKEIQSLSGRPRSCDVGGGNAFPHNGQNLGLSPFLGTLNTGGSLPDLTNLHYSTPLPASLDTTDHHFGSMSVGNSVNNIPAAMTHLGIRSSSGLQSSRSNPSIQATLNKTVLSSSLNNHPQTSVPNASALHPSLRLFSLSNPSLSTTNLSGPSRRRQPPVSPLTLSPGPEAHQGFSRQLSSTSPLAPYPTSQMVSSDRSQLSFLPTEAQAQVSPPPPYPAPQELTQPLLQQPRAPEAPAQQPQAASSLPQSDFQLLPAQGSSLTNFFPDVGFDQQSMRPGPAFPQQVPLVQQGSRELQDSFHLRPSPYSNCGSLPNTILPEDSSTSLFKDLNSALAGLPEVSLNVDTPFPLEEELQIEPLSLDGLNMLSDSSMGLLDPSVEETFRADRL
active: [5] -0.754
inactive: bafetinib -0.018 | [4] -0.002 | [11] -0.019 | tipifarnib -0.302 | mubritinib -0.168 | [7] -0.007 | [8] 0.001 | entinostat 0.057 | silmitasertib 0.098 | [9] 0.025

CASK (UniProt O14936)
inactive: dasatinib 0.096 | [6] 0.026

C15orf41 (UniProt Q9Y2V0)
UniProt Q9Y2V0, sequence (Q9Y2V0 whole entry, looked up): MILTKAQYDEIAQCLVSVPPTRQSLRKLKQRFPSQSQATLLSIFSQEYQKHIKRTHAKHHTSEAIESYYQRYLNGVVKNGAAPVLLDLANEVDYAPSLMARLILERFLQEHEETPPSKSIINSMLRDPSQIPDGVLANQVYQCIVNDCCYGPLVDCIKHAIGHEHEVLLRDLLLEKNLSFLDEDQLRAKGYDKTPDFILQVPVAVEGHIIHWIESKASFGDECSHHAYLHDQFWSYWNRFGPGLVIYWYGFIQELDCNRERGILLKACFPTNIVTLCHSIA
active: dasatinib -0.357
inactive: [1] -0.101 | [4] -0.097 | [11] -0.088 | tipifarnib -0.087 | [5] -0.076 | [6] -0.046 | [8] -0.061 | entinostat -0.01 | vorinostat 0.069 | citarinostat 0.07 | [9] 0.023 | [10] -0.007

CCDC187, A0A1W2PQX5
inactive: [1] -0.106 | nilotinib 0.318 | [2] 0.027 | [3] 0.104 | [11] -0.056 | [6] -0.147 | vorinostat -0.042 | [9] -0.048

CLASP2 (UniProt O75122)
UniProt O75122, sequence (O75122 whole entry, looked up): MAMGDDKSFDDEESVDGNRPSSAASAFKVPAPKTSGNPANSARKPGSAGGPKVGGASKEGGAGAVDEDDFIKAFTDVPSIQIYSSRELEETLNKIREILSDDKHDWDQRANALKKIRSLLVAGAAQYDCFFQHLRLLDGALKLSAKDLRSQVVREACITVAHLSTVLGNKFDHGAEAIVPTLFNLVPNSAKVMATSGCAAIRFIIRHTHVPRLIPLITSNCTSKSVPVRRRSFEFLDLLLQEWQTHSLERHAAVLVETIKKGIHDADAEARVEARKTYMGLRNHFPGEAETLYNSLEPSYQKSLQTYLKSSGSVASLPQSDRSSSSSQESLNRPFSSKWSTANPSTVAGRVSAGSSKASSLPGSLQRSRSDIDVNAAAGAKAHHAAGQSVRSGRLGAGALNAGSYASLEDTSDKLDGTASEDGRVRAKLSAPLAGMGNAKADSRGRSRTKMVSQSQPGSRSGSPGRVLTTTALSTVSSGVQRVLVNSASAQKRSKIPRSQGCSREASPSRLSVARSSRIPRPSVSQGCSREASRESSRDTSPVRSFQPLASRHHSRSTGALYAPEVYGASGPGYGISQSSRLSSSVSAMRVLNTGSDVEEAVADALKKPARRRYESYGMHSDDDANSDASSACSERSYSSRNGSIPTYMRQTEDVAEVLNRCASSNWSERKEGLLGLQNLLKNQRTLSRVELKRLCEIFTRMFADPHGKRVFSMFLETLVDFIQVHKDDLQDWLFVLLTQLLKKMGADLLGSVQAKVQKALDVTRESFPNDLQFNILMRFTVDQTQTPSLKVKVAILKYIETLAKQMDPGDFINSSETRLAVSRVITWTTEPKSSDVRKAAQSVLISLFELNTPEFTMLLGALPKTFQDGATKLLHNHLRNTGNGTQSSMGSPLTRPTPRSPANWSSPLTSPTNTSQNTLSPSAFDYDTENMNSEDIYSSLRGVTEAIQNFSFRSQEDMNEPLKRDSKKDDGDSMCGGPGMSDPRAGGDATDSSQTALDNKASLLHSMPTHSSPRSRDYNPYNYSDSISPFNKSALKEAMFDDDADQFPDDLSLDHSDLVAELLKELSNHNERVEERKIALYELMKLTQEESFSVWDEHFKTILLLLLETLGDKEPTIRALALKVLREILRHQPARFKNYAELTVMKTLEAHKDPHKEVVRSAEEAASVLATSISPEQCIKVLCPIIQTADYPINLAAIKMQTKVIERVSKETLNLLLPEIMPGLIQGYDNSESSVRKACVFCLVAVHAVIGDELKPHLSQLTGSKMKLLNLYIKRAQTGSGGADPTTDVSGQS
inactive: bafetinib -0.098 | nilotinib 0.014 | [2] -0.278 | [3] -0.231 | [4] -0.155 | [11] -0.344 | tipifarnib 0.045 | mubritinib 0.027 | [6] -0.049 | [7] 0.046 | citarinostat 0.143 | silmitasertib 0.083 | [10] 0.08

CCNL1 (UniProt Q9UK58)
UniProt Q9UK58, sequence (Q9UK58 whole entry, looked up): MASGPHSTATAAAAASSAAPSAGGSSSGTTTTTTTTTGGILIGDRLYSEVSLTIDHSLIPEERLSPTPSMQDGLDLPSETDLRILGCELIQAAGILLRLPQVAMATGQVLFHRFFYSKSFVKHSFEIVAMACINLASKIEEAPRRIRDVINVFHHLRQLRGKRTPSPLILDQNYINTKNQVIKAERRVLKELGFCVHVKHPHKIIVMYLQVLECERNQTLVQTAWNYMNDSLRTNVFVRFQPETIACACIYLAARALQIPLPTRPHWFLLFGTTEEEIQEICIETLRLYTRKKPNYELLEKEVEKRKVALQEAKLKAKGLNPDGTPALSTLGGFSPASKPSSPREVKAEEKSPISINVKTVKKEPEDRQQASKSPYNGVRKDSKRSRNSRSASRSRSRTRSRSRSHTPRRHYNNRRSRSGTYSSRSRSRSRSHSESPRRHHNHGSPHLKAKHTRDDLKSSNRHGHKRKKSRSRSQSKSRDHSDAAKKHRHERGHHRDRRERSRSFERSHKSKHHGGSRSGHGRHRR
inactive: mubritinib 0.122 | [7] -0.224 | silmitasertib -0.173

CFAP58 (UniProt Q5T655)
inactive: [1] 0.009 | [11] -0.046 | tipifarnib -0.108 | mubritinib 0.127 | [7] 0.028 | vorinostat 0.018 | citarinostat -0.357 | silmitasertib -0.008 | [10] 0.392

CFAP47 (UniProt Q6ZTR5)
inactive: bafetinib 0.034 | dasatinib -0.117 | tipifarnib 0.047 | [6] 0.022 | [8] -0.024 | citarinostat -0.042 | [9] -0.025 | [10] -0.008

C6orf120 (UniProt Q7Z4R8)
UniProt Q7Z4R8, sequence (Q7Z4R8 whole entry, looked up): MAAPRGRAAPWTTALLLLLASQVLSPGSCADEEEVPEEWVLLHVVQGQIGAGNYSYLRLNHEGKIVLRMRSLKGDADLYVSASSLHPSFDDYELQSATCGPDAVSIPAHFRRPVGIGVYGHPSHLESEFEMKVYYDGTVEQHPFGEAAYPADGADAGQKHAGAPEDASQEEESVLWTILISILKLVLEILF
inactive: bafetinib -0.145 | nilotinib -0.045 | [2] 0.044 | dasatinib 0.029 | [3] -0.048 | [11] -0.032 | tipifarnib 0.026 | [5] 0.068 | [8] -0.018 | entinostat 0.083 | citarinostat 0.031 | [10] -0.141

CDCA2 (UniProt Q69YH5)
UniProt Q69YH5, sequence (Q69YH5 whole entry, looked up): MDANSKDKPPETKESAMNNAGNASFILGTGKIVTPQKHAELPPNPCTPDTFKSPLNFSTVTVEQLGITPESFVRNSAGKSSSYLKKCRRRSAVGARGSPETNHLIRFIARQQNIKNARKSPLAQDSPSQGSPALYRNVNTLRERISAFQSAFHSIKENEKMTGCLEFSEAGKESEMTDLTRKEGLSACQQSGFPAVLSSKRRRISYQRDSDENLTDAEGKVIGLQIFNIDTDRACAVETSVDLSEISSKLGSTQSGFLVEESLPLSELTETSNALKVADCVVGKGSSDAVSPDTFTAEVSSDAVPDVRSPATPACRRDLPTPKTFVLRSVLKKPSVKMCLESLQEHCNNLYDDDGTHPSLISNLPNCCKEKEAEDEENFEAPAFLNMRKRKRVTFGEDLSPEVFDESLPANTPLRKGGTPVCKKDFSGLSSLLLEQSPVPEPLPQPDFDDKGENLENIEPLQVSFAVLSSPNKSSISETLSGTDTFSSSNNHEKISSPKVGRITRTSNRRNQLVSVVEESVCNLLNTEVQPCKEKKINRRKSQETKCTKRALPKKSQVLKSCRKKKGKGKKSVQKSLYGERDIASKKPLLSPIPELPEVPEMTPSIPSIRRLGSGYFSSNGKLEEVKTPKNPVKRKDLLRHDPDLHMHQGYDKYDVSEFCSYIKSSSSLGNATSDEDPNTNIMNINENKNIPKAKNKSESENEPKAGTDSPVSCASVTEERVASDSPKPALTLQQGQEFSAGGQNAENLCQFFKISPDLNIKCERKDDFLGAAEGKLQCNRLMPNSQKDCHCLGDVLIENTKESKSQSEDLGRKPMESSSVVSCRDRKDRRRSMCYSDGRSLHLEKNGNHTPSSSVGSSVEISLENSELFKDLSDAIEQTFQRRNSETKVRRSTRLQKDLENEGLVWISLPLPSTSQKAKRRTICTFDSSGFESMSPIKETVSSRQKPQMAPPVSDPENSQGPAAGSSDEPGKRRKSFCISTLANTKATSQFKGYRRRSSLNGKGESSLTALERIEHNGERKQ
inactive: [1] -0.065 | nilotinib 0.164 | [2] -0.114 | [3] 0.042 | [4] 0.159 | [11] -0.215 | tipifarnib 0.182 | mubritinib -0.256 | [5] -0.034 | [6] -0.096 | [7] -0.003 | [8] 0.037 | entinostat -0.11 | vorinostat 0 | citarinostat -0.27 | silmitasertib 0.133 | [9] 0.035 | [10] 0.243

CDK19 (UniProt Q9BWU1)
inactive: [1] -0.014 | nilotinib -0.266 | [2] 0.297 | dasatinib 0.101 | [3] 0.338 | [4] -0.01 | [11] -0.054 | tipifarnib -0.045 | mubritinib 0.112 | [5] -0.131 | [6] -0.135 | [7] -0.093 | [8] -0.018 | entinostat -0.085 | vorinostat 0.016 | citarinostat -0.265 | silmitasertib 0.327 | [9] 0.16 | [10] -0.089

CS (UniProt F8VU34)
inactive: bafetinib 0.044 | citarinostat -0.298 | [10] -0.393

COG2 (UniProt Q14746)
UniProt Q14746, sequence (Q14746 whole entry, looked up): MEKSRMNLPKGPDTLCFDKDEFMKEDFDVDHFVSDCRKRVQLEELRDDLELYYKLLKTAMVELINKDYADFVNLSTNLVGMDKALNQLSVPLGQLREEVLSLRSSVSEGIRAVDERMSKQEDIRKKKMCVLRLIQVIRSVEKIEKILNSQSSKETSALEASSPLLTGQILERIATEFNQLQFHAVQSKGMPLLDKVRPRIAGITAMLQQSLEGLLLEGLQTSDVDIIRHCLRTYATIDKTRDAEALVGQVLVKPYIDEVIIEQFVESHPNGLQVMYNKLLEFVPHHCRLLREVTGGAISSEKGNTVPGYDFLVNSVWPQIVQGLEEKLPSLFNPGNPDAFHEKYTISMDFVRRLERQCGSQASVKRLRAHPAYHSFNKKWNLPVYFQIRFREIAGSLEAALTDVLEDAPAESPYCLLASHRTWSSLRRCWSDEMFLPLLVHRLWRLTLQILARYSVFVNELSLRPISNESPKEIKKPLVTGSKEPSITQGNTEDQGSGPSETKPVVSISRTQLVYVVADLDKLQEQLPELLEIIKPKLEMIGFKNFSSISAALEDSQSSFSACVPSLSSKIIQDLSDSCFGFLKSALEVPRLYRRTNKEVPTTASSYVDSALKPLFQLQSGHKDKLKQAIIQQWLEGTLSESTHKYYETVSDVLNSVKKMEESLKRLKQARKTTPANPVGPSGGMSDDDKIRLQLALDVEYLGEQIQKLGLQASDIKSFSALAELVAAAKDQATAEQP
inactive: nilotinib -0.169 | [2] -0.006 | dasatinib -0.051 | [3] 0.133 | [4] -0.074 | [11] 0.245 | mubritinib -0.035 | [5] -0.07 | [6] -0.513 | [7] -0.487 | entinostat 0.138 | citarinostat 0.101 | silmitasertib 0.248 | [9] -0.031 | [10] 0.34

CRTC2 (UniProt Q53ET0)
inactive: bafetinib -0.035 | nilotinib 0.038 | [2] 0.01 | [3] -0.094 | [11] -0.081 | tipifarnib -0.092 | mubritinib 0.022 | [6] -0.001 | [7] -0.13 | [8] 0.038 | entinostat 0.004 | citarinostat -0.099 | silmitasertib 0.092 | [9] -0.125 | [10] -0.143
active: [5] -0.814

— the supplement of paper PMC10849652
